# Unmarked numbers belong to inactive results. Calls of active or inactive are those of the source. Calls follow the shape of the dose curve; as a rule, active = well fitted curve in the direction sought with a large enough effect; inconclusive = small, poorly fitted or top-dose-only effect, or another doubt; inactive = no such curve, though single readings can be large; an effect the other way counts as inactive or inconclusive.
# Molecular target: Alpha-galactosidase (Coffea arabica) (UniProt Q42656)
# Experiment: Counterscreen for Glucocerebrosidase Inhibitors: qHTS Assay for Coffee Bean alpha-Galactosidase at pH 4.5 (AID 957);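 also: plate controls were enzyme alone for no effect and no enzyme for full effect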
# Conditions: purified coffee bean alpha-galactosidase, fluorogenic substrate; series mostly up to 76.9 µM; activity change, negative = inhibition: at the top concentration
# How it was run: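 Fluorogenic qHTS at pH 4.5 (citrate buffer with Tween-20): 2 nM enzyme, 80 uM 4-MU-alpha-galactoside substrate, compound titrated 0.7 nM to 77 uM, 20 min room temperature. Glycine/NaOH stop; 4-MU read Ex 365/Em 440; Hill-equation AC50 against no-enzyme and enzyme controls.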
# Alpha-galactosidase (Coffea arabica), sequence (Q42656 whole entry, looked up): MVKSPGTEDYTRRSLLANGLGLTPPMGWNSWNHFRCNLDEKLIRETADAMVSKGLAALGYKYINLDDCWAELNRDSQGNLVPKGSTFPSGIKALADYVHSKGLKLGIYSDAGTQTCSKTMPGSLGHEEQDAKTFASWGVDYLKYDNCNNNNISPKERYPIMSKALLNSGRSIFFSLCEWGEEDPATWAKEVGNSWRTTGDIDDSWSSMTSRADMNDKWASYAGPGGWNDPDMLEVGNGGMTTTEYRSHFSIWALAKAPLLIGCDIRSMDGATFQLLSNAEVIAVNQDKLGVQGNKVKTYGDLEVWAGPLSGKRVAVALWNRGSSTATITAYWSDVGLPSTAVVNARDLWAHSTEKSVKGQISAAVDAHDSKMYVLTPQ
SMILES,outcome,"activity change, negative = inhibition"
c1ccc([C@@H]2CN3CCSC3=N2)cc1,inactive,–
C[C@@H](Cc1ccccc1)Nc1ncnc2c1ncn2[C@@H]1O[C@@H](CO)[C@H](O)[C@@H]1O,–,-6.51%
CN1[C@@H](CC(=O)c2ccccc2)CCC[C@@H]1C[C@@H](O)c1ccccc1,–,0.162%
COC(=O)c1c(-c2cc(OC)c(OC)c(OC)c2)c2ccnc(OCc3ncccn3)c2c(=O)n1Cc1ccnc(C)c1,–,-2.19%
CC[C@H](C)N(C)C(=O)c1cc2ccccc2c(-c2ccccc2Cl)n1,–,-0.373%
CC[C@]1(O)C[C@H]2CN(CCc3c([nH]c4ccccc34)[C@](C(=O)OC)(c3cc4c(cc3OC)N(C)[C@@H]3[C@](O)(C(=O)OC)[C@H](OC(C)=O)[C@]5(CC)C=CCN6CC[C@]43[C@@H]65)C2)C1,–,-1.46%
S=C(S)O[C@@H]1C[C@@H]2C[C@H]1[C@@H]1CCC[C@H]21,–,0.369%
Cc1ccc(C(=O)O[C@@H](C(=O)O)[C@@H](OC(=O)c2ccc(C)cc2)C(=O)O)cc1 (tested in a mixture with another compound),–,0.179%

# Molecular target: Alpha-galactosidase (Coffea arabica) (UniProt Q42656)
# Experiment: Counterscreen for Glucocerebrosidase Inhibitors: qHTS Assay for Coffee Bean alpha-Galactosidase at pH 5.9 (AID 998);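 also: plate controls were uninhibited enzyme for no effect and no-enzyme basal signal for full effect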
# Conditions: coffee bean alpha-galactosidase enzyme assay; series mostly up to 76.9 µM; activity, negative = inhibition: at the top concentration
# How it was run: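 Fluorogenic 4-MU substrate hydrolysis, 80 uM substrate and 2 nM coffee bean alpha-galactosidase, pH 5.9 citrate buffer, 20 min at room temperature, then NaOH/glycine stop. Titration 0.7 nM–77 uM, normalized to no-enzyme and enzyme controls, AC50 via Hill equation.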
row,SMILES,"activity, negative = inhibition"
1,N#CC(=C(/N)Sc1ccccc1N)/C(C#N)=C(/N)Sc1ccccc1N,-6.81%
2,CC[C@@H]1CN2CCc3cc(OC)c(OC)cc3[C@H]2C[C@@H]1C[C@@H]1NCCc2cc(OC)c(OC)cc21,-0.0024%
3,N[C@H](CCC(=O)N[C@H](CSN=O)C(=O)NCC(=O)O)C(=O)O,-2.09%
4,CC(C)[C@@H]1NC(=O)[C@H](CCCCN)NC(=O)[C@H](Cc2c[nH]c3ccccc23)NC(=O)[C@H](Cc2ccc(O)cc2)NC(=O)[C@H](C)N(C)C(=O)[C@H](Cc2ccccc2)NC1=O,-0.162%
5,C[C@@H](COc1ccccc1)N(CCCl)Cc1ccccc1,-5.7%
6,COc1ccc2c(c1)CCC1C2CC[C@]2(C)[C@H](NCCCCCCN3C(=O)C=CC3=O)CC[C@@H]12 (stereo partly drawn),0.514%
7,O=C1OC(=O)[C@@H]2[C@@H]1[C@@H]1CC[C@H]2O1,0.472%
8,CC(=O)O[C@@H]1[C@H]([N+]2(C)CCCCC2)C[C@@H]2[C@@H]3CC[C@@H]4C[C@@H](OC(C)=O)[C@H]([N+]5(C)CCCCC5)C[C@@]4(C)[C@H]3CC[C@]21C,-0.969%
9,CN1[C@@H](CC(=O)c2ccccc2)CCC[C@@H]1C[C@@H](O)c1ccccc1,1.27%
10,Cc1ccc(C(=O)O[C@@H](C(=O)O)[C@@H](OC(=O)c2ccc(C)cc2)C(=O)O)cc1 (tested in a mixture with another compound),2.36%
